Screening data (PubChem BioAssay)
eLon inh: inhibitors of E. coli Lon protease, primary screen, biochemical, fluorescence polarization; purified E. coli Lon protease; inhibition, % at 7.94 µM; hit rate 0.42% among 360,000; in the data active = inhibition above about 13%, passing the limit was not always enough
PKA-R1A activ: activators of PKA-R1A holoenzyme, primary screen, biochemical, fluorescence polarization, Cy5-IP20, bovine R1A, mouse PKAc; hit rate 0.083% among 340,000; cAMP-dependent protein kinase type I-alpha regulatory subunit (Bos taurus) + …; activation, % at 11.4 µM; PKA-R1A dissociation; scaled: DMSO 0%, 113 µM cGMP 100%;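 active = percent activation above the mean of all tested compounds plus 3 SD, cut at about 19% in these data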;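 note: higher means more PKAc released from R1A so a rise in polarization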
Rin1 Abl inh: inhibitors of Rin1-Abl protein binding, primary screen, biochemical, TR-FRET | inhibition, % at 7.35 µM | hit rate 0.4% among 360,000; in the data active = inhibition above about 5%, passing the limit was not always enough
IDE cell activ: human IDE activators in live cells, primary screen, fluorescence polarization, HEK cells, FAbeta-B substrate; Insulin-degrading enzyme (Homo sapiens), P14735; FAbeta-B cleavage; 0% vehicle, 100% cell-free pure enzyme wells; activation, % at 5.96 µM; hit rate 0.073% among 340,000;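 active = activation above the mean of all tested compounds plus 3 SD, set per screening campaign, cut at about 17% in these data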
PKA-R2B activ: activators of PKA-R2B holoenzyme, primary screen, biochemical, fluorescence polarization, Cy5-IP20, human. PKA-R2B holoenzyme dissociation; R2B truncated from residue 108, S112A mutant; 0% DMSO only, 100% 113 µM cGMP. activation, % at 11.4 µM. hit rate 0.079% among 340,000. AID 504700, 2011;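 active = activation above a cutoff set at the mean over all compounds plus 3 SD, cut at about 18% in these data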;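 note: higher means more holoenzyme dissociation and a rise in polarization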
IDE inh: human IDE inhibitors in live cells, primary screen, fluorescence polarization, HEK cells, FAbetaB substrate; Insulin-degrading enzyme (Homo sapiens), P14735; FAbetaB cleavage; inhibition, % at 5.59 µM; hit rate 0.41% among 320,000;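 active = percent inhibition above the average of all tested compounds plus 3 SD, set per screening campaign, cut at about 16% in these data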;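 note: IDE supplied by intact live HEK cells; FP after avidin binding of uncleaved biotin substrate so inhibition keeps polarization high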
Rin1 Abl conf: Rin1-Abl binding inhibitor retest, confirmation, biochemical, TR-FRET. hit rate 49% among 1,300. shares compounds with Rin1 Abl inh. AID 602124, 2011. purified proteins. inhibition, % at 7.35 µM
GFP quench: GFP fluorescence inhibitors and quenchers, artefact control for Rin1-Abl interaction inhibitor project, biochemical. AID 602125, 2011. hit rate 8.5% among 1,300. inhibition, % at 6.75 µM. shares compounds with Rin1 Abl inh. inhibitors/quenchers counterscreen;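 note: ABL1-eGFP fusion protein alone without its partner RIN1-SBP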
GFP quench dose: GFP fluorescence inhibitors and quenchers, dose response, artefact control for Rin1-Abl interaction inhibitor project, biochemical; 230 tested, under 10 active; shares compounds with Rin1 Abl inh; GFP fluorescence interference/quenching counterscreen; IC50, µM; AID 602182, 2012; call rule not given here;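 note: ABL1-eGFP fusion protein alone without its RIN1 binding partner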
A number is an active result; n = inactive; x = no result given. An excerpt weighted towards active compounds, which were near 1.3% of everything screened. Cut-off read from the data, not from the text of the source, unless noted: active = inhibition above about 6.5%; inactive = the rest.

SMILES | eLon inh | PKA-R1A activ | Rin1 Abl inh | IDE cell activ | PKA-R2B activ | IDE inh | Rin1 Abl conf | GFP quench | others
O=C1NCC(O)=C1C=NC12CC3CC(CC(C3)C1)C2 | n | n | 31.1 | n | n | n | 22.6 | n | GFP quench dose=n
Cc1nnc(SCC(=O)Nc2nsc(-c3ccc(Cl)cc3)n2)s1 | n | n | n | n | n | n | x | x
COc1ccc(C=O)cc1OS(=O)(=O)c1ccc(NC(C)=O)cc1 | n | n | 8.5 | n | n | n | n | n
Cn1cnc2c1c(=O)n(Cc1ccc(F)cc1Cl)c(=O)n2C | n | n | 7.6 | n | n | n | n | n
CCN(CC)S(=O)(=O)c1ccc(N2CCOCC2)c(NC(=O)c2ccccc2)c1 | n | n | n | n | n | n | x | x
O=C(NC1CCN(Cc2ccccc2)CC1)c1ccc2c(c1)[nH]c(=O)n2Cc1ccc(F)cc1 | n | n | 10.2 | n | n | n | 12.6 | n
CCOC(=O)CSc1ccc2nnc(-c3cccnc3)n2n1 | n | n | 7.5 | n | n | n | n | n
COc1ccc(/C=C2/SC(=S)N(NS(=O)(=O)c3ccccc3)C2=O)cc1 | n | n | n | n | n | n | x | x
Cc1ccc(S(=O)(=O)N2CCN(C(=O)CSc3nncs3)CC2)cc1 | n | n | n | n | n | n | x | x
COC(=O)C1=C(C)NC(C)=C(C(=O)OC)C1C(=O)OC(C)C(=O)c1ccccc1 (stereo unspecified) | n | n | n | n | n | n | x | x
Cc1cc(C(=O)N/N=C/c2ccc(O)c(O)c2O)c(C)n1-c1ccccc1 | n | n | 20 | n | n | x | 11 | 7.8
Cc1ccc(NC(=O)CN(C)C(=O)CSc2nc3ccccc3c(=O)n2CCO)cc1 | n | n | 11 | n | n | x | 9.0 | n
O=C(Cc1c(F)cccc1Cl)NNC(=O)Nc1ccc2c(c1)OCO2 | n | n | 14.0 | n | n | n | n | n
CC1(C)CC(=O)C=C(NNC(=O)c2ccccc2)C1 | n | n | n | n | n | n | x | x
Cc1ccc(N=C2NC(=O)C(CC(=O)NCc3ccccc3)S2)cc1C (stereo unspecified) | n | n | 8.9 | n | n | n | n | n
COc1ccc(C(C)=O)cc1CSc1nc2ccccc2c(=O)n1-c1ccccc1 | n | n | n | n | n | n | x | x
Cc1ccc(S(=O)(=O)NC(C(=O)Oc2ccc3ccc(=O)oc3c2)c2ccccc2)cc1 (stereo unspecified) | n | n | n | n | n | n | x | x
O=C(CCSc1ccccc1)Nc1ccccc1C(=O)N1CCCC1 | n | n | n | n | n | n | x | x
CC(=O)Nc1ccc(S(=O)(=O)N2CCC(C(=O)NCCC(=O)Nc3nccs3)CC2)cc1 | n | n | 11.2 | n | n | n | n | n
O=C1N(c2cccc(Cl)c2)C(c2ccccc2)N2CCCN12 (stereo unspecified) | n | n | 17 | n | n | n | 24 | n | GFP quench dose=n
Cc1ccc(Oc2nc(-c3cccnc3)nc3ccccc23)c([N+](=O)[O-])n1 | n | n | n | n | n | n | x | x
